Bioassay records deposited in PubChem by The Scripps Research Institute Molecular Screening Center.
Hits are enriched below; roughly 1.1% of the tested compounds scored in any of these assays.
LRH-1 inv ag = LRH-1 (NR5A2) inverse agonists, primary screen, cell-based, luminescence, HEK293T, StAR-luciferase reporter | Nuclear receptor subfamily 5 group A member 2 (Homo sapiens), O00482 | LRH-1 transfected, 24 h | inhibition, % at 3.6 µM | 360,000 tested, 0.13% active;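 active means inhibition above the mean inhibition of all tested compounds plus 3 SD, cut at about 73% in these data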;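 further: 0% = DMSO wells and 100% = reporter-only cells lacking LRH-1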
NCOA3 inh = SRC3 coactivator transcriptional activity inhibitors, primary screen, cell-based, luminescence. Nuclear receptor coactivator 3 (Homo sapiens), Q9Y6Q9. HEK293 GAL4-SRC3 luciferase reporter. inhibition, % at 3.6 µM. 360,000 tested, 0.17% active;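 active means inhibition above a per-campaign cutoff, the mean of all compounds plus 3 SD, cut at about 60% in these data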;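 further: 0% = DMSO-treated cells and 100% = gossypol-treated cells at 36 µM; higher means less SRC3-driven luciferase light from the GAL4 reporter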
GalR3 antag = GalR3 antagonists in HEK293 cells, primary screen, cell-based, fluorescence readout; 360,000 tested, 0.44% active; HEK293 GalR3-CNG cAMP membrane potential fluorescence; galR3 body fused to GalR1 C-terminus; inhibition, % at 3 µM; Galanin receptor type 3 (Homo sapiens), O60755;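 active means inhibition above the screen-wide average plus 3 SD, cut at about 13% in these data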;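 further: forskolin and galanin both at EC90 stimulate the cells; cAMP rise reported by CNG channel membrane potential dye signal; 0% = forskolin plus galanin with DMSO and 100% = forskolin alone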
Target sequence (O60755 1-299 limits assumed): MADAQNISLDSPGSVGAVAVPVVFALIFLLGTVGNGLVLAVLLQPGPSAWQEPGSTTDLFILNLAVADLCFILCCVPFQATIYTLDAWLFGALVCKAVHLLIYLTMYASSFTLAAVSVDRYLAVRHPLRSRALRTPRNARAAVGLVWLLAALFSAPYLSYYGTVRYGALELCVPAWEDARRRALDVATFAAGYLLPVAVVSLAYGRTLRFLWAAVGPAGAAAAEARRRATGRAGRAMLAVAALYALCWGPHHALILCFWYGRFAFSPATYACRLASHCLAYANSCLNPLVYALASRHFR
NCOA2 inhibitor = inhibition of GAL4-SRC2 driven luciferase reporter, primary screen, SRC2 inhibitor project, cell-based, luminescence; Nuclear receptor coactivator 2 (Homo sapiens), Q15596; HEK293 GAL4-SRC2 luciferase reporter; inhibition, % at 9 µM; 370,000 tested, 0.17% active; AID 651957, 2012;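 active means inhibition above the mean inhibition of all tested compounds plus 3 SD, set per campaign, cut at about 52% in these data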;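 further: 0% = DMSO treated cells and 100% = cells given Gossypol at 36 µM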
NR2F2 inh = NR2F2 transcriptional activity inhibitors, primary screen, cell-based, luciferase reporter, HEK293T, luminescence. HEK293T NGFI-A luciferase reporter. inhibition, % at 8.6 µM. AID 686940, 2013. 370,000 tested, 0.7% active;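 active means inhibition above a per-plate cutoff, mean inhibition of test wells between control levels plus 3 SD, cut at about 38% in these data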;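 further: cells cotransfected with COUP-TFII expression vector driving the NGFI-A reporter; 0% = median of COUP-TF2 test wells and 100% = reporter-only cells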
SRC1 inh = SRC1 coactivator transcriptional activity inhibitors, primary screen, cell-based, luminescence; Nuclear receptor coactivator 1 (Homo sapiens), Q15788; HEK293 GAL4-SRC1 luciferase reporter; inhibition, % at 3.6 µM; 360,000 tested, 0.12% active; AID 588354, 2011;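 active means inhibition above the campaign mean plus 3 SD, with each screening campaign given its own cutoff, cut at about 60% in these data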;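 further: 0% = DMSO treated cells and 100% = gossypol at 36 µM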
Numbers without * were called inactive.

Screening C[C@H]1[C@H](OC(=O)CCC(=O)NCc2ccc(C(=O)O)cc2)O[C@@H]2O[C@@]3(C)CC[C@H]4[C@H](C)CC[C@@H]1C24OO3 returned LRH-1 inv ag 89*, NCOA3 inh 72* and SRC1 inh 62*.
Screening C[C@H]1O[C@@H](OC2CC[C@]3(C=O)[C@H]4CC[C@]5(C)[C@@H](C6=CC(=O)OC6)CC[C@]5(O)[C@@H]4CC[C@]3(O)C2)CC2OC(C)(C)OC21 (stereo partly specified) returned LRH-1 inv ag 99*, NCOA3 inh 86*, GalR3 antag 34*, NCOA2 inhibitor 60*, NR2F2 inh 75* and SRC1 inh 81*.
Screening Cc1ccc(-c2cc(-c3ccc(C)cc3)[n+](-c3ccccc3)c(-c3ccc(C)cc3)c2)cc1 returned LRH-1 inv ag 93*, NCOA3 inh 79* and SRC1 inh 65*.
Screening CCOC(=O)c1c(C)n(C(C)C)c2ccc(OC)cc12 returned LRH-1 inv ag -1, NCOA3 inh 20, GalR3 antag -9, NCOA2 inhibitor 5, NR2F2 inh -21 and SRC1 inh -4.
For CC1OC(OC2C(O)CC(OC3C(O)CC(OC4CCC5(C)C(CCC6C5CCC5(C)C(C7=CC(=O)OC7)C(O)CC65O)C4)OC3C)OC2C)CC(O)C1O (stereo unspecified) the results were LRH-1 inv ag 35, NCOA3 inh 49, GalR3 antag 0, NCOA2 inhibitor 9, NR2F2 inh 21 and SRC1 inh 35.
For COC(=O)C1C(c2ccc(Cl)cc2)CC2CCC1N2C (stereo unspecified) the results were GalR3 antag -3, NCOA2 inhibitor 11 and NR2F2 inh -26.
Screening CCC(=O)[C@@H](C)[C@@H](O)[C@H](C)C[C@@H](C)C1OC(=O)C[C@@]2(O)CC=C(C)C(O2)C(C)=CCCC[C@H](O[C@H]2C[C@@H](OC(N)=O)[C@H](O)[C@@H](C)O2)C=C[C@H](C)C[C@H]1C (stereo partly specified) returned LRH-1 inv ag 85*.
For O=C(O)Cn1cc(C(=O)c2ccccc2F)c2ccccc21 the results were LRH-1 inv ag 7, NCOA3 inh -6, GalR3 antag -9, NCOA2 inhibitor -9, NR2F2 inh -16 and SRC1 inh -13.
Screening CN1CN(c2ccccc2)C2(CCN(CCCSc3ccccc3NC(=O)/C=C/c3ccccc3)CC2)C1=O returned LRH-1 inv ag 4, NCOA3 inh 14, GalR3 antag -5, NCOA2 inhibitor -24, NR2F2 inh 39* and SRC1 inh 3.
`CC(=O)NC(Cc1ccc(N(CCCl)CCCl)cc1)C(=O)O` (stereo unspecified) gave LRH-1 inv ag -7, NCOA3 inh -3, GalR3 antag -3, NCOA2 inhibitor -16, NR2F2 inh -8 and SRC1 inh -6.
Screening Cc1ccc2nc(-c3ccc(CN4CCC(n5c(=O)[nH]c6cc(Cl)ccc65)CC4)cc3)c(-c3ccccc3)nc2c1 returned GalR3 antag -8, NCOA2 inhibitor -3 and NR2F2 inh 8.
For Cc1c2ccncc2c(C)c2c1[nH]c1ccccc12 the results were LRH-1 inv ag 65, NCOA3 inh 60 and SRC1 inh 64*.
`c1ccc(Cn2nnnc2C2CN=C(c3ccccc3)c3ccccc3N2)cc1` (stereo unspecified) gave NCOA2 inhibitor 8 and NR2F2 inh 0.
For COc1ccc2c(c1)/C(=C/c1cnc[nH]1)C(=O)N2 the results were LRH-1 inv ag 82*, NCOA3 inh 29, GalR3 antag 2, NCOA2 inhibitor -4, NR2F2 inh -14 and SRC1 inh 25.
For CCOC(=O)[C@]12Cc3cc(Cl)ccc3[C@H]1N(C1CCCCC1)C(=O)c1ccccc12 the results were LRH-1 inv ag 85*.
`c1ccc2c(c1)[nH]c1cnccc12` gave LRH-1 inv ag -3, NCOA3 inh 2, GalR3 antag -3, NCOA2 inhibitor 0, NR2F2 inh -3 and SRC1 inh 1.
For C[C@@H]1O[C@@H](O[C@H]2C[C@@H](O)[C@]3(CO)[C@H]4[C@H](O)C[C@]5(C)[C@@H](C6=CC(=O)OC6)CC[C@]5(O)[C@@H]4CC[C@]3(O)C2)[C@H](O)[C@H](O)[C@H]1O the results were LRH-1 inv ag 103*, NCOA3 inh 93* and SRC1 inh 88*.
Screening COC(=O)C[C@]1(C(=O)OC)CN(C#N)N(c2ccc(Cl)cc2)C12c1ccccc1-c1ccccc12 returned LRH-1 inv ag 45, NCOA3 inh 67*, GalR3 antag 8, NCOA2 inhibitor 91*, NR2F2 inh 102* and SRC1 inh 2.
`Cc1nc2cc(-c3ccc(Cl)cc3)nn2c(C)c1CCC(=O)N1CCC2(CC1)OCCO2` gave LRH-1 inv ag -3, NCOA3 inh 17, GalR3 antag -3, NCOA2 inhibitor 56*, NR2F2 inh -9 and SRC1 inh -4.
`CC(=O)NCC1=C(c2ccc(S(C)(=O)=O)cc2)C[C@@H]2CC[C@H]1N2CCOc1ccccc1` gave GalR3 antag -6, NCOA2 inhibitor -13 and NR2F2 inh 9.
CCOC(=O)[C@]12Cc3cc(Cl)ccc3[C@H]1N(Cc1ccccc1)C(=O)c1cc(OC)ccc12 was read as LRH-1 inv ag 24, GalR3 antag -8, NCOA2 inhibitor 6 and NR2F2 inh 11.
Screening O=S(=O)(c1ccc2ccccc2c1)N1Cc2cc(Br)ccc2-n2nncc2C1 returned GalR3 antag 0, NCOA2 inhibitor -9 and NR2F2 inh -7.
For C[C@@H]1CNCCN1c1ccc(N2CC[C@@H](O)C2)c(C#N)c1 the results were GalR3 antag -10, NCOA2 inhibitor 12 and NR2F2 inh 3.
`C[C@H]1CN([C@@H](C)CO)C(=O)CCCn2cc(nn2)CO[C@@H]1CN(C)C(=O)Oc1cccc2ccccc12` gave GalR3 antag 0, NCOA2 inhibitor -21 and NR2F2 inh -26.
CCOc1ccc(-c2c(C)n(-c3ccc(OCC)cc3)c3[n+]2CCCCC3)cc1 was read as LRH-1 inv ag 88*, NCOA3 inh 82*, GalR3 antag 19*, NCOA2 inhibitor 33, NR2F2 inh 90* and SRC1 inh 74*.
For O=c1[nH]c(=O)n(CCC2=CCCCC2)c(O)c1C=NC1CCN(Cc2ccccc2)CC1 the results were LRH-1 inv ag 23, NCOA3 inh 35, GalR3 antag 2, NCOA2 inhibitor 26, NR2F2 inh 52* and SRC1 inh 11.
Screening CCOc1ccc(-n2c(-c3ccoc3)nc3ccccc3c2=O)cc1 returned LRH-1 inv ag 3, NCOA3 inh 11, GalR3 antag -6, NCOA2 inhibitor 7, NR2F2 inh 6 and SRC1 inh 13.
